# Source: the supplement of paper PMC12067093, “Discovery and optimisation of a covalent ligand for TRIM25 and its application to targeted protein ubiquitination” (Chemical Science, 2025)
# Of roughly 21,000 targets only a part is listed; those with the largest changes were picked by preference.
# Molecular target: PKN2_Q16513_118_LQELNAHIVVSDPEDITDCPR (UniProt Q16513)
# Experiment: probe-labelled cysteine peptide fold change vs DMSO (competition) (log2 fold change); higher = less target engagement (more negative = stronger competition)
# Conditions: THP-1, incubation time: 4 h
# 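Note: competitive profiling in live THP-1 cells: cysteine peptides tagged with an iodoacetamide desthiobiotin (IA-DTB) probe, intensity after compound treatment relative to DMSO-treated cells.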
# UniProt Q16513, sequence (Q16513 whole entry, looked up): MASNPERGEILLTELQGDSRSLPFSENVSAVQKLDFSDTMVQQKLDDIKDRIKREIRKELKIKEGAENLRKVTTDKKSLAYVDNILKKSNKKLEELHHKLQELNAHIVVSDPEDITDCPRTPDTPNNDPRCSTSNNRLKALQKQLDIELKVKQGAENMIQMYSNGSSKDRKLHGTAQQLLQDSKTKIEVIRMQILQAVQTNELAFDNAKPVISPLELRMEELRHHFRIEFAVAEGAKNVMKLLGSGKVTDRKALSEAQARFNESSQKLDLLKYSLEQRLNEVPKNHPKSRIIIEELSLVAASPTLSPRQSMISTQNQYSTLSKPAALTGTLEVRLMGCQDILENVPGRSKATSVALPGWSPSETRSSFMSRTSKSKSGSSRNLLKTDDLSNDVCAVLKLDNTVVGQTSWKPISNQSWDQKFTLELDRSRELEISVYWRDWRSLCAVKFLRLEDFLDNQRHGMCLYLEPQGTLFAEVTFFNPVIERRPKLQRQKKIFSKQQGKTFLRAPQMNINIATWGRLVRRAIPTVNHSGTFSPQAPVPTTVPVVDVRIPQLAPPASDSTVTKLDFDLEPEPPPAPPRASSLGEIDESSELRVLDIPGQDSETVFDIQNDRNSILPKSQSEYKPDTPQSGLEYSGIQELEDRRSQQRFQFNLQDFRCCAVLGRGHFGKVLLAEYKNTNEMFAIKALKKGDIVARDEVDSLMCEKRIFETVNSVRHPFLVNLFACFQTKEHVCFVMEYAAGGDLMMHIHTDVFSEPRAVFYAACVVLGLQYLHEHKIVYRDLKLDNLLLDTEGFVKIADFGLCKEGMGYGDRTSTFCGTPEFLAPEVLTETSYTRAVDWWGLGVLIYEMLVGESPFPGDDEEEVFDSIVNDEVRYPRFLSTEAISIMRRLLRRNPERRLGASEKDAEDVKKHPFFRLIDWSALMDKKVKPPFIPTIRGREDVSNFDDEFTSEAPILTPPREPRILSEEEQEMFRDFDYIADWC
smiles,measurement,setting,value
Cc1cc(C(=O)N2CCCN(C(=O)CCl)CC2)ccc1-c1ccccc1 [compound 10],probe-labelled cysteine peptide fold change,10 µM,-0.00661
same,probe-labelled cysteine peptide fold change,50 µM,0.269
